The record followed here is PubChem BioAssay (EPA / NIEHS).

Several values for one entry are separate records, joined by “and”; a condition that tells them apart may be missing. Identical values can stand only once. A structure can be active in one record and inactive in another. Activity calls are given as the source filed them. The calls were made as follows: active = hit-call score of the fitted dose curve at least 0.9, where 1 is the maximum; inactive = score below 0.9.

A word on the AC50: it is the concentration giving half of the maximal activity seen.

Read-out in assay [1]: Interleukin-8 (IL8), CXCL8 (gene 3576)
Put plainly: BSK_CASM3C_IL8: BioMAP Diversity Plus: CASM3C Assay for Interleukin-8 (IL8) Biomarker Activity (AID 2283042).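 Also: IL-8 protein level quantified by ELISA.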 The note with it: primary human coronary artery smooth muscle cells; actives raise or lower the signal.

Read-out in assay [2]: Human Leukocyte Antigen - DR isotype (HLADR), HLA-DRA (gene 3122)
Put plainly: BSK_CASM3C_HLADR: BioMAP Diversity Plus: CASM3C Assay for Human Leukocyte Antigen - DR isotype (HLADR) Biomarker Activity (AID 2283043).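 Also: cell-surface HLA-DR protein level quantified by ELISA.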 The note with it: primary human coronary artery smooth muscle cells; actives raise or lower the signal.

Read-out in assay [3]: Macrophage colony-stimulating factor (MCSF), CSF1 (gene 1435)
Put plainly: BSK_CASM3C_MCSF: BioMAP Diversity Plus: CASM3C Assay for Macrophage colony-stimulating factor (MCSF) Biomarker Activity (AID 2283044).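 Also: M-CSF protein amount quantified by ELISA after 24 h exposure.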 Conditions: primary human coronary artery smooth muscle cells; actives raise or lower the signal.

Read-out in assay [4]: Low-density lipoprotein receptor (LDLR), LDLR (gene 3949)
Put plainly: BSK_CASM3C_LDLR: BioMAP Diversity Plus: CASM3C Assay for Low-density lipoprotein receptor (LDLR) Biomarker Activity (AID 2283045).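 Also: LDLR protein level on the cell surface quantified by ELISA.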 Conditions: primary human coronary artery smooth muscle cells; actives raise or lower the signal.

Read-out in assay [5]: Monocyte Chemoattractant Protein-1 (MCP1), CCL2 (gene 6347)
The experiment in a line: BSK_CASM3C_MCP1: BioMAP Diversity Plus: CASM3C Assay for Monocyte Chemoattractant Protein-1 (MCP1) Biomarker Activity (AID 2283046).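 Also: MCP-1 level quantified by ELISA 24 h after dosing.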 Conditions: primary human coronary artery smooth muscle cells; actives raise or lower the signal.

A short description of assay [6]: BSK_CASM3C_Proliferation: Cell Proliferation Assessment in the BioMAP Diversity Plus: CASM3C Assay (AID 2283047).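 Also: sulforhodamine B total protein stain as relative cell number at 560 nm; sub-confluent cells exposed 48 h before staining; fitted both ways against DMSO so gain or loss of cell number.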 The note with it: primary human coronary artery smooth muscle cells.
Read-out in assay [7]: Monokine induced gamma interferon (MIG), CXCL9 (gene 4283)
Put plainly: BSK_CASM3C_MIG: BioMAP Diversity Plus: CASM3C Assay for Monokine induced gamma interferon (MIG) Biomarker Activity (AID 2283048).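 Also: MIG protein level measured by ELISA.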 The note with it: primary human coronary artery smooth muscle cells; actives raise or lower the signal.

Read-out in assay [8]: serum amyloid A (SAA), SAA1 (gene 6288)
The experiment in a line: BSK_CASM3C_SAA: BioMAP Diversity Plus: CASM3C Assay for serum amyloid A (SAA) Biomarker Activity (AID 2283049).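 Also: SAA protein level quantified by ELISA.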 The note with it: primary human coronary artery smooth muscle cells; actives raise or lower the signal.

The nature of assay [9]: BSK_CASM3C_SRB: Viability Assessment in the BioMAP Diversity Plus: CASM3C Assay (AID 2283050).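 Also: total protein by SRB staining as cytotoxicity measure in parallel cultures; cells exposed to compound for 24 h.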 Conditions: primary human coronary artery smooth muscle cells.
Read-out in assay [10]: Thrombomodulin, THBD (gene 7056)
The experiment in a line: BSK_CASM3C_Thrombomodulin: BioMAP Diversity Plus: CASM3C Assay for Thrombomodulin Biomarker Activity (AID 2283051).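 Also: thrombomodulin protein level measured by ELISA 24 h after dosing.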 Conditions: primary human coronary artery smooth muscle cells; actives raise or lower the signal.

Read-out in assay [11]: Tissue Factor, F3 (gene 2152)
Put plainly: BSK_CASM3C_TissueFactor: BioMAP Diversity Plus: CASM3C Assay for Tissue Factor Biomarker Activity (AID 2283052).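 Also: cell surface tissue factor protein level read by ELISA.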 Conditions: primary human coronary artery smooth muscle cells; actives raise or lower the signal.

Read-out in assay [12]: Interferon-gamma inducible Protein 10 (IP10), CXCL10 (gene 3627)
Put plainly: BSK_hDFCGF_IP10: BioMAP Diversity Plus: hDFCGF Assay for Interferon-gamma inducible Protein 10 (IP10) Biomarker Activity (AID 2283053). The note with it: primary human foreskin fibroblasts; actives raise or lower the signal. In a few lines:
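IP-10 levels, quantified by ELISA, are taken from human foreskin fibroblast cultures 24 h after chemical treatment, with DMSO serving as negative control and baseline for bidirectional analysis.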

Read-out in assay [13]: Urokinase-type plasminogen activator receptor (uPAR), PLAUR (gene 5329)
Put plainly: BSK_CASM3C_uPAR: BioMAP Diversity Plus: CASM3C Assay for Urokinase-type plasminogen activator receptor (uPAR) Biomarker Activity (AID 2283054).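 Also: cell-surface uPAR protein level quantified by ELISA.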 The note with it: primary human coronary artery smooth muscle cells; actives raise or lower the signal.

Read-out in assay [14]: Vascular cell adhesion molecule 1 (VCAM1), VCAM1 (gene 7412)
The experiment in a line: BSK_CASM3C_VCAM1: BioMAP Diversity Plus: CASM3C Assay for Vascular cell adhesion molecule 1 (VCAM1) Biomarker Activity (AID 2283055).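 Also: VCAM-1 protein level quantified by ELISA on the cells.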 Conditions: primary human coronary artery smooth muscle cells; actives raise or lower the signal.

Read-out in assay [15]: Collagen III, COL3A1 (gene 1281)
Put plainly: BSK_hDFCGF_CollagenIII: BioMAP Diversity Plus: hDFCGF Assay for Collagen III Biomarker Activity (AID 2283056). The note with it: primary human foreskin fibroblasts; actives raise or lower the signal. In a few lines: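 Human foreskin primary fibroblasts were exposed to test chemicals for 24 h, after which collagen III was quantified by ELISA. Activity was fitted bidirectionally against DMSO as negative control and baseline.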

Read-out in assay [16]: Epidermal growth factor receptor (EGFR), EGFR (gene 1956)
The experiment in a line: BSK_hDFCGF_EGFR: BioMAP Diversity Plus: hDFCGF Assay for Epidermal growth factor receptor (EGFR) Biomarker Activity (AID 2283057). The note with it: primary human foreskin fibroblasts; actives raise or lower the signal. The gist of the method:
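Measured by ELISA: EGFR levels on primary human foreskin fibroblasts 24 h after chemical treatment, analysed relative to DMSO with bidirectional fitting.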

Read-out in assay [17]: Interleukin-8 (IL8), CXCL8 (gene 3576)
The experiment in a line: BSK_hDFCGF_IL8: BioMAP Diversity Plus: hDFCGF Assay for Interleukin-8 (IL8) Biomarker Activity (AID 2283058). Conditions: primary human foreskin fibroblasts; actives raise or lower the signal. The gist of the method: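 hDFCGF human dermal fibroblasts; 24 h chemical exposure; IL-8 by ELISA; bidirectional curve fit vs DMSO baseline; gain or loss of signal scored.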

Assay [18] can be described thus: BSK_hDFCGF_Proliferation: Cell Proliferation Assessment in the BioMAP Diversity Plus: hDFCGF Assay (AID 2283059).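 Also: curves fitted for both rise and fall of signal versus DMSO baseline.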 The note with it: primary human foreskin fibroblasts. In a few lines: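 This proliferation readout used SRB total-protein staining of human foreskin fibroblasts […], normalized to DMSO with bidirectional curve fitting.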
Read-out in assay [19]: Macrophage colony-stimulating factor (MCSF), CSF1 (gene 1435)
Put plainly: BSK_hDFCGF_MCSF: BioMAP Diversity Plus: hDFCGF Assay for Macrophage colony-stimulating factor (MCSF) Biomarker Activity (AID 2283060). Conditions: primary human foreskin fibroblasts; actives raise or lower the signal. In a few lines: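 Human foreskin primary fibroblasts were treated with test chemical for 24 h, and M-CSF was then measured by ELISA. Data were fitted bidirectionally against DMSO as the negative control and activity baseline.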

A short description of assay [20]: BSK_hDFCGF_SRB: Viability Assessment in the BioMAP Diversity Plus: hDFCGF Assay (AID 2283061).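 Also: cells exposed to compound for 24 h before the read.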 Conditions: primary human foreskin fibroblasts. In a few lines: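 Human foreskin primary fibroblasts were treated with compound and assessed 24 h after dosing. Total protein was measured by sulforhodamine B staining (0.1% SRB after 10% TCA fixation, 560 nm read) as a cytotoxicity marker, with bidirectional fitting against DMSO baseline.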

Regarding `CC(=O)c1c(C)c([N+](=O)[O-])c(C(C)(C)C)c([N+](=O)[O-])c1C`, the result in [1], in [2], in [3], in assay [4], in assay [5] and in [6] was inactive. For the same compound, the result in assay [7], in assay [8], in assay [9], in assay [10], in assay [11] and in assay [12] was inactive. Moreover, the result in assay [13], in [14], in [15], in [16], in assay [17] and in assay [18] was inactive. For the same compound, the outcome in [19] and in [20] was inactive.

For the compound `CN(C)C(=S)SC(=S)N(C)C`, the result in assay [1], in assay [3], in assay [4], in assay [5], in assay [8] and in assay [9] was inactive. Moreover, the outcome in [11], in [13] and in assay [20] was inactive. Moreover, the AC50 in assay [2] was 19.9 µM (active); in [6] it was 19.9 µM (active); in [7], 19.9 µM (active); in assay [10] it was 4.02 µM (active); in assay [12], 35.1 µM (active); in assay [14] it was 19.9 µM (active). Moreover, the half-maximal activity concentration (AC50) was 15.2 µM (active) in assay [15], 19.9 µM (active) in assay [16], 39.1 µM (active) in assay [17] and 30.2 µM (active) in assay [18].

For the compound `CCOC(=O)C(C#N)=C(c1ccccc1)c1ccccc1`, the result in assay [1], in [2], in [3], in assay [4], in assay [5] and in assay [7] was inactive. Further, the result in assay [8], in [9], in assay [10], in assay [11], in assay [12] and in assay [13] was inactive. Further, the result in [14], in assay [16], in assay [17], in assay [18] and in assay [20] was inactive. The AC50 in assay [6] was 12.8 µM (active) and 3.97 µM (active); in assay [10], 13.7 µM (active); in [15] it was 29.7 µM (active) and 21.9 µM (active); in assay [18], 29.5 µM (active).

With `O=C1c2ccccc2C(=O)c2c(O)ccc(O)c21`, the result in [1], in assay [3], in assay [4], in [5], in assay [7] and in assay [8] was inactive. For the same compound, the result in [9], in assay [10], in assay [11], in [12], in assay [15] and in assay [16] was inactive. The outcome in [17] and in assay [20] was inactive. The AC50 in [2] is 4.94 µM (active); in [6] it was 15 µM (active); in assay [13] it was 4.99 µM (active); in [14], 5.44 µM (active); in assay [18] it was 3.14 µM (active); in [19], 1.38 µM (active).

With `COc1cc(Cl)c(OC)cc1N`, the outcome in [1], in [2], in assay [3], in assay [4], in assay [5] and in assay [6] was inactive. Also, the result in assay [7], in assay [8], in assay [9], in assay [10], in [11] and in [12] was inactive. For the same compound, the outcome in assay [13], in assay [14], in [15], in assay [16], in [17] and in assay [18] was inactive. Also, the result in assay [19] and in assay [20] was inactive.

Take `C=CC(C)(O)CCC=C(C)C` (stereo not given): the result in [1], in [2], in assay [3], in assay [4], in assay [5] and in assay [6] was inactive. Besides, the outcome in assay [7], in assay [8], in assay [9], in assay [10], in assay [11] and in [12] was inactive. Further, the result in assay [13], in [14], in assay [15], in assay [16], in [17] and in assay [18] was inactive. Moreover, the outcome in [20] was inactive. In addition, the AC50 in [6] is 4.81 µM (active).
